Values joined by “and” are separate entries in the source; they are usually repeats but may differ in a detail not shown here. Equal values may be shown once. Results filed as inconclusive are left out. A number with no mark means an inactive call. Active and inactive are the calls of the source. The call rests on the fitted dose curve; in most records, active means well fitted inhibition curve with a large enough effect in the repeat runs; inconclusive means weak or mixed curves; inactive means no such curve, though single readings can be large or run the other way.
On the % scale 0 is the no-effect control and ±100 the full control effect; potency means the concentration at half of the fitted maximal effect.

The test deals with Cytochrome P450 1A2 (Homo sapiens) (UniProt P05177). Nature of the test: Cytochrome P450 Family 1 Subfamily A Member 2 (CYP1A2) small molecule antagonists: luciferase reporter qHTS assay (AID 1671199). Further: nearly all actives have a fitted effect of over 50% in size. The following applies: P450-Glo CYP1A2 enzyme, luciferin luminescence, 1 h; series mostly up to 115 µM; activity change, negative = inhibition: at the top concentration. The text has this: National Center for Advancing Translational Sciences [NCATS]
Cytochrome P450 1A2 (Homo sapiens), sequence (P05177 whole entry, looked up): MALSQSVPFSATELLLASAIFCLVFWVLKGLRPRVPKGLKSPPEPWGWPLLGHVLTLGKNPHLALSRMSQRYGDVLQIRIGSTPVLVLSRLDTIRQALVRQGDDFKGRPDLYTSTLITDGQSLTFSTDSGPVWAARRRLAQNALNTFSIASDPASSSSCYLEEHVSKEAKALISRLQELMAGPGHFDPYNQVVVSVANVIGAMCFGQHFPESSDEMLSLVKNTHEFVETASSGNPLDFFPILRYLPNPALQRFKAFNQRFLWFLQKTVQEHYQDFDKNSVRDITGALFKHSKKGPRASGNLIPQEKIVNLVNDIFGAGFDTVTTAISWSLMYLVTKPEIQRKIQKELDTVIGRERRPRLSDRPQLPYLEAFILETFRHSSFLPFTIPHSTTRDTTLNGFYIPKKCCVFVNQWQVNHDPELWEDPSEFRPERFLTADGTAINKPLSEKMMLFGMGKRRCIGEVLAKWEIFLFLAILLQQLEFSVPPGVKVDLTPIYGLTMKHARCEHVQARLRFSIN
U.S. Environmental Protection Agency [EPA]
National Institutes of Environmental Health Sciences [NIEHS]
National Toxicology Program [NTP]
U.S. Food and Drug Administration [FDA]
Cytochrome P450 (CYP) enzymes are membrane-bound hemeproteins that play a key role in metabolism of drugs and xenobiotics. Evaluation of the effect of chemicals on CYP isozymes is useful to minimize the adverse drug reactions and toxicities in drug development process. Tox21 chemicals were tested for their effect on CYP enzyme activities by using P450-Glo (TM) screening systems (Promega Corporation, Madison, WI). These systems provide a luminescent method containing proluciferin substrates and are converted to luciferin products by CYP isozymes. The luciferin products formed are detected with a luciferin detection reagent, and the amount of light produced is proportional to CYP activity. P450-Glo (TM) CYP1A2 screening system (Catalog. No. V9770) was used to detect the compounds that interfere in CYP1A2 activity. The positive control compound used for CYP1A2 assay is furafylline (Sigma-Aldrich, St. Louis, MO).
Tox21 Assay Protocol Summary:
Two ul of enzyme-substrate mix was dispensed into medium binding white/solid 1536-well plates (Greiner Bio-One North America Inc., Monroe, NC) using a BioRaptr Flying Reagent Dispenser (FRD, Beckman Coulter, Brea, CA). Compounds dissolved in DMSO and positive control (furafyllline) were transferred to the assay plates at 23 nl using a Pintool station (Wako, San Diego, CA). The assay plates were incubated at room temperature for 10 min. Then 2 ul of NADPH regeneration solution was added to each well of the assay plates using an FRD and incubated at room temperature for 1 h. The reaction was stopped by adding 4 ul of detection reagent using an FRD and after 20 min incubation at room temperature the luminescence signal was measured using a ViewLux plate reader (Perkin Elmer, Shelton, CT). Data were expressed as relative luminescence units.
In general terms: In a reporter assay the amount or activity of a reporter protein is the signal.
In the case of `CCCCCCCC`, the “activity change, negative = inhibition” value is -27.7%. As for `O=C(c1ccc(O)c(O)c1)c1ccc(O)cc1O`, the Potency was 31.7 µM (active). Same read-out and setting: the value for `Cc1c(C)c([N+](=O)[O-])c(C(C)(C)C)c([N+](=O)[O-])c1C` was 20 µM (active). With `O=C(O)[C@H](O)[C@@H](O)[C@H](O[C@@H]1O[C@H](CO)[C@H](O)[C@H](O)[C@H]1O)[C@H](O)CO`, the “activity change, negative = inhibition” value was 1.05% [at 53 µM].

As for `O=C(O)c1cccc(C(F)(F)F)c1`, the “activity change, negative = inhibition” value is -20.2%. With `C#Cc1ccc(-c2ccccc2F)cc1`, the Potency was 0.911 µM (active). Take `Cc1cc(C(C)(C)C)cc(C)c1CC1=NCCN1`: the “activity change, negative = inhibition” value was -12.3% [at 53 µM].

In the case of `Nc1ccc(NCCO)c([N+](=O)[O-])c1`, the Potency was 31.7 µM (active).

In the case of `CC/C=C\CCCCCO`, the “activity change, negative = inhibition” value is -5.09%. On to `CCCCCCOC(=O)C(C)CC` (stereo not given), for which the “activity change, negative = inhibition” value is -19.5%. Consider `Cc1cccc2cccnc12`, for which the Potency is 44.5 µM (active).

Turning to `O=C(O)c1cc(O)c2ccccc2c1O`, the Potency was 5.64 µM (active). The same measure, in the same setting: the value for `CCCCCCCCCCC[C@@H](C[C@@H]1OC(=O)[C@H]1CCCCCC)OC(=O)[C@H](CC(C)C)NC=O` was 24.5 µM (active). With `CCCCC(CC)CN1CN(CC(CC)CCCC)CC(C)(N)C1` (stereo not given), the “activity change, negative = inhibition” value was -3.53% [at 53 µM]. In the case of `c1ccc(C(O[C@@H]2CCCN(CCc3ccc4c(c3)OCO4)C2)c2ccccc2)cc1`, the Potency was 39.9 µM (active).

With `OC[C@@H](O)[C@@H](O)CO`, the “activity change, negative = inhibition” value is -11.9%. Same read-out and setting: with `Cc1cc(-n2nc3ccc(Cl)cc3n2)c(O)c(C(C)(C)C)c1` the figure was -31.4% [at 53 µM]; with `CCCCCC/C=C\CCCCCCCC(=O)O`, -20.9%. Still for that read-out and setting: the value for `OCC(F)(F)F` was -4.48%. As for `O=C(/C=C/c1ccccc1)OC/C=C/c1ccccc1`, the Potency is 28.3 µM (active). `CC(=O)OCC=C(C)C`: the “activity change, negative = inhibition” value is -7.51% [at 53 µM].

`O=[N+]([O-])c1cccc(C(F)(F)F)c1`: the “activity change, negative = inhibition” value was -21.6%. Consider `O=C(O)c1cc(=O)c2ccccc2o1`, for which the “activity change, negative = inhibition” value was 0.826% [at 53 µM].

`CCCCC/C=C\C/C=C\CCCCCCCC(=O)O`: the “activity change, negative = inhibition” value is -7.01%. In the case of `Cc1cc(C(C)(C)C)c(O)c(C)c1Cn1c(=O)n(Cc2c(C)cc(C(C)(C)C)c(O)c2C)c(=O)n(Cc2c(C)cc(C(C)(C)C)c(O)c2C)c1=O`, the Potency is 31.7 µM (active). For `FC(F)(F)c1cccc(Cl)c1`, the “activity change, negative = inhibition” value was -17.1%. The same measure, in the same setting: the value for `CCc1ccc(Br)cc1` was 0.312%; that for `Fc1ccc(C(c2ccc(F)cc2)N2CCNCC2)cc1` was -20.9% [at 53 µM]. For the molecule `C=CC(=O)OCCOC(=O)C=C`, the “activity change, negative = inhibition” value is -10.1%. The same measure, in the same setting: with `CCCC[P+](C)(CCCC)CCCC` the figure was -15.4%. `O=[N+]([O-])c1ccc(O)cc1C(F)(F)F`: the Potency was 35.6 µM (active). Still for that read-out and setting: with `CC(C)CCCCCOC(=O)CCS` the figure was 39.9 µM (active); with `Cc1c(N)cccc1C(F)(F)F`, 13.8 µM (active). Still for that read-out and setting: the value for `CN(C)c1ccc(C(=C2C=CC(=[N+](C)C)C=C2)c2ccc(N(C)C)cc2)cc1` was 11.2 µM (active) and 20 µM (active) and 10.2 µM (active); that for `CC(C)CCOC(=O)/C=C/c1ccccc1` was 22.5 µM (active). Take `O=S(=O)(O)c1ccc(Nc2nc(Nc3ccc(/C=C/c4ccc(Nc5nc(Nc6ccc(S(=O)(=O)O)cc6)nc(N(CCO)CCO)n5)cc4S(=O)(=O)O)c(S(=O)(=O)O)c3)nc(N(CCO)CCO)n2)cc1`: the “activity change, negative = inhibition” value is -22.9% [at 53 µM]. Take `CCOC(=O)NNc1ccc(N(CC)CC(C)O)nn1` (stereo not given): the “activity change, negative = inhibition” value was -12.1% [at 53 µM]. Consider `OC[C@H]1O[C@H](O[C@H]2O[C@H](CO)[C@@H](O)[C@H](O)[C@H]2O)[C@H](O)[C@@H](O)[C@@H]1O`, for which the Potency is 63.7 µM (active).

In the case of `NC(=O)c1cccc([N+](=O)[O-])c1`, the Potency was 35.4 µM (active). Same read-out and setting: the value for `Cc1ccc(O)c(N)c1` was 40 µM (active).
